{"source": "the supplement of paper PMC11001985", "target": "ATP1B3 (UniProt P54709)", "sequence (P54709 whole entry)": "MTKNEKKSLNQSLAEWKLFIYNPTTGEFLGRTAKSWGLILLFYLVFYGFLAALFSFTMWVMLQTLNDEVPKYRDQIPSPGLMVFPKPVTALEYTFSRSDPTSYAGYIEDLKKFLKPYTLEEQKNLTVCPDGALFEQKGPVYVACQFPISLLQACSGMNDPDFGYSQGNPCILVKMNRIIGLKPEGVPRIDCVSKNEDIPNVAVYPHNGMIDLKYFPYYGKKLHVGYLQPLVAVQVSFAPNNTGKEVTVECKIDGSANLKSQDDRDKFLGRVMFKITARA", "assay": "lysine labeling ratio R10:1 (500 µM / 50 µM probe), SILAC-ABPP in living cells; higher = lower intrinsic lysine reactivity toward the probe, active = 2 or less", "conditions": "HeLa, probe concentrations 500 vs 50 µM", "experimental": "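Living HeLa cells (SILAC light/heavy) in PBS at room temperature were labeled with 50 µM versus 500 µM of the lysine-reactive, reductant-cleavable probe OPA-S-S-alkyne (SILAC labeling time not stated). Probe-modified peptides were CuAAC-biotinylated, captured on neutravidin and eluted with DTT/IAA, then quantified by LC-MS/MS. R = median peptide ratio per lysine (500/50 µM), combined over 3 forward and 3 reverse SILAC replicates. Ratios are capped at 20; R < 2 = hyper-reactive.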", "data": [{"smiles": "C#CCNC(=O)CCSSCCC(=O)NCCc1ccc(C=O)c(C=O)c1", "values": [{"measurement": "lysine labeling ratio R10:1", "setting": "lysine site: K182", "result": "5.21 (inactive)"}, {"measurement": "lysine labeling ratio R10:1", "setting": "lysine site: K220", "result": "0.695 (active)"}, {"measurement": "lysine labeling ratio R10:1", "setting": "lysine site: K259", "result": "3.28 (inactive)"}, {"measurement": "lysine labeling ratio R10:1", "setting": "lysine site: K266", "result": "2.22 (inactive)"}, {"measurement": "lysine labeling ratio R10:1", "setting": "lysine site: K274", "result": "9.2 (inactive)"}]}]}
